Shiga toxin inh = inhibitors of Shiga toxin in Vero cells | 290,000 compounds, 9.2% hits | inhibition, % at 38.7 µM | Vero cells, Shiga toxin protein synthesis inhibition reporter; in the data active means inhibition mostly above about 28%, no sharp cut-off; inactive means mostly below about 43%; further: 0% is about no effect
Sm TGR inh = inhibitors of Schistosoma mansoni thioredoxin glutathione reductase; 360,000 compounds, 3% hits; Q962Y6; purified TGR, DTNB reduction, TNB absorbance 405 nm; Potency, µM (top dose mostly 114 µM), without a hit: top-dose activity change, negative = inhibition, hits mostly inhibitors; further: potency means the concentration at half of the fitted maximal effect; on the % scale 0 is the no-effect control and ±100 the full control effect; nearly all actives have a fitted effect of over 60% in size
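First, TGR (20 nM dispensed) and NADPH were mixed with compound. Second, a 15 min room-temperature incubation followed. Third, further NADPH and then DTNB were added to start the reaction. Finally, TNB absorbance was monitored kinetically.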
Pf growth 48h = inhibits P. falciparum growth in the first generation, 48 h; P. falciparum luciferase growth in erythrocytes, 48 h; Potency, µM (series often up to 28.7 µM), for inactives: top-dose activity change, negative = inhibition, most hits filed as inhibitors; 310,000 compounds, 5.9% hits; AID 504832; further: potency means the concentration at half of the fitted maximal effect; on the % scale 0 is the no-effect control and ±100 the full control effect
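In quantitative HTS format, infected erythrocytes bearing luciferase-reporter parasites were treated for a single generation at 37 C. Luminescence after adding detection reagent served as the growth measure.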
Pf growth 96h = P. falciparum growth inhibition at 96 hour, primary screen for plastid delayed-death inhibitors. P. falciparum luciferase reporter growth, 96 h. Potency, µM (highest dose often 28.7 µM), for the others: at the highest dose activity change, negative = inhibition, hits mostly inhibitors. 320,000 compounds, 6.9% hits. AID 504834; further: potency means the concentration at half of the fitted maximal effect; on the % scale 0 is the no-effect control and ±100 the full control effect
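Cell-based qHTS: luciferase-tagged P. falciparum in erythrocytes (2% hematocrit, 0.05% parasitemia final) incubated with compounds for 96 hours, 37 C, 5% CO2; luciferase detection reagent then added and luminescence measured.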
NS1 function inh = inhibitors of influenza NS1 protein function; Potency, µM (titrated, usually from 46.1 µM), for the others: at the highest dose activity, positive = more growth; 270,000 compounds, 0.4% hits; calls by dose curve; further: potency means the concentration at half of the fitted maximal effect; actives are rising curves; nearly all actives have a fitted effect of over 50% in size
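Growth recovery, yeast-based: influenza A NS1 expressed in S. cerevisiae causes slow growth, and suppressors are detected by OD600. The parent strain without NS1 is used as positive control.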
CHX counter = counter-screen hit for Shiga toxin inhibitors, cycloheximide; cell reporter, cycloheximide protein synthesis inhibition counterscreen; max response, %; 300,000 compounds, 12% hits; AID 2314; in the data active means max response mostly above about 13%, no sharp cut-off; inactive means mostly below about 14%; further: read at 38.3 µM for the half of the compounds with a filed dose; 0% is about no effect
The depositor's hits bear a star; i = inactive; ? = inconclusive; · = no result given; + = active, no number. Hits are enriched below; roughly 21% of the tested compounds scored in any of these assays. Unless noted, the call rests on the fitted dose curve; in most records, active means well fitted curve in the direction sought with a large enough effect; inconclusive means small, poorly fitted or top-dose-only effect, or another doubt; inactive means no such curve, though single readings can be large; an effect the other way counts as inactive or inconclusive.

SMILES | Shiga toxin inh | Sm TGR inh | Pf growth 48h | Pf growth 96h | NS1 function inh | CHX counter
O=C(c1ccccc1)c1cn(CC(=O)N2CCCC2)c2ccccc12 | -12 | 0% | · | 3.7µM* | -3% | -1
O=c1sc2ccccc2n1COc1ccccc1 | 48 | 11% | -6% | -3% | 2% | 15
NCCCCCc1cn([C@@H](CCC(=O)O)C(=O)NCCCCCCCCCCC(=O)N2CCNCC2)nn1 | · | -13% | 18% | 3% | · | ·
NNC(=O)c1[nH]c(-c2ccccc2)cc1-c1ccccc1 | -11 | 0% | ? | ? | ? | -2
CC(C)N(C(=O)Cc1ccccc1[N+](=O)[O-])C(C)C | -8 | 0% | -5% | 177% | 3% | -1
CC(NC(=S)NCCc1ccccc1)C(c1cccs1)N1CCN(Cc2ccccc2)CC1 (stereo not drawn) | 6 | -9% | ? | ? | -13% | 3
Oc1c(Br)cc(Br)cc1Oc1ccc(Br)cc1Br | 19 | ? | ? | 15µM* | -16% | -4
Cc1sc2c(c1C)c(=O)n(Cc1ccccc1)c(=O)n2CC(=O)Nc1cccc(Cl)c1 | · | 4% | · | · | · | ·
CN(C(=O)c1ccc(S(=O)(=O)N2CCCCC2)cc1)C1CCS(=O)(=O)C1 (stereo not drawn) | · | -2% | 10% | 19% | · | ·
CCN(CC(=O)Nc1ccccc1OC)CC(=O)Nc1ccccc1-c1ccccc1 | -20 | 0% | ? | 9% | · | -4
CSc1cccc(NC(=O)C(C)Sc2ccc(C)cc2)c1 (stereo not drawn) | 4 | -20% | · | ? | -4% | 9
COc1cc(/C=C/c2nc3ccccc3s2)cc(OC)c1O | 78* | -13% | 304% | i | · | 41*
COc1ccc(C2=NOC(Cn3nc(C(=O)NCC4CC4)cc3-c3ccccc3)C2)cc1 (stereo not drawn) | · | -3% | ? | 9.3µM* | · | ·
O=C1COc2ccc(C(=O)COC(=O)c3ccc(S(=O)(=O)C(F)F)cc3)cc2N1 | · | -31% | ? | 5% | · | ·
CN1CCc2c(C#N)c(N3CCCCC3)nc(NCc3ccccc3)c2C1 | -15 | -24% | ? | 2.3µM* | -1% | -5
CN(C)C/C(Cl)=C(\Cl)c1ccccc1 | 7 | 20µM* | 11% | -8% | -22% | 1
O=C(CCc1nnc2ccc(NCc3ccc(F)cc3)nn12)NC1CCCC1 | 10 | 4% | 21% | 40% | -3% | -2
Cc1cc(C)cc(NC(=O)CSc2ccc(-c3ccco3)nn2)c1 | 21 | 22µM* | 15% | ? | -6% | 4
Nc1cc(Oc2ccc(F)cc2F)cc([N+](=O)[O-])c1 | 11 | 1% | 13% | -18% | · | 2
CCOc1ccc(CCNC(=O)CN2C(=O)NC3(CCCCCC3)C2=O)cc1OCC | · | -2% | 13µM* | ? | · | ·
O=C(c1cc2cc(Br)ccc2o1)N1CCN(c2ccccc2)CC1 | 78* | 4% | 67% | 6% | 2% | 51*
CCCCOc1cccc(C(=O)Nc2ccc(NC(=O)c3ccco3)cc2)c1 | -18 | -3% | 13% | 195% | 3% | -2
O=C(NCc1ccco1)Nc1ccc2nsnc2c1 | 42 | ? | 41% | -22% | 1% | 30*
CCC/C=N/NC(=O)c1cccc(Br)c1 | -6 | 13% | ? | ? | · | 9
COc1ccc(N2C(=O)CC(Sc3nc4ccccc4s3)C2=O)cc1 (stereo not drawn) | -1 | 22µM* | ? | ? | · | 7
SMILES | Shiga toxin inh | Sm TGR inh | Pf growth 48h | Pf growth 96h | NS1 function inh | CHX counter
C#CCOCCOCCOCCNc1nc(N2CCN(C(=O)CCCCCCCCCCNC(=O)[C@@H](CCC(=O)O)n3cc(CCCCCN)nn3)CC2)nc(N2CCN(C(=O)CCCCCCCCCCNC(=O)[C@H](CCCCN)n3cc(C[C@@H](C)CC)nn3)CC2)n1 | · | -27% | 5.9µM* | ? | · | ·
CCc1cccc(-n2nnc(-c3nc(-c4ccccc4Cl)no3)c2N)c1 | · | 3% | · | · | · | ·
Cc1ccc(SCC(=O)Nc2ccc3oc(-c4cccc(C)c4)nc3c2)cc1 | · | -4% | · | · | · | ·
O=C(O)c1nn(-c2ccccc2)nc1-c1nn(-c2ccccc2)nc1C(=O)O | -21 | 4% | 29% | ? | 1% | 1
COc1cccc(O)c1CN1CCC(Oc2ccc(C(=O)NCc3ccccn3)cc2)CC1 | -4 | -8% | ? | ? | -6% | -2
CC(=O)N1CCc2cc(Br)cc(S(=O)(=O)CCC(=O)NCc3ccc(F)cc3)c21 | · | 2% | · | · | · | ·
CS(=O)(=O)N1CCc2ccc(NC(=O)C3CCCO3)cc2C1 (stereo not drawn) | -11 | -30% | 15% | ? | 0% | 10
COc1cccc(C(=O)N(Cc2cc3cc(C)ccc3[nH]c2=O)C(C)C)c1 | 8 | -4% | 7.4µM* | 3.7µM* | -18% | -3
Nc1nonc1C(=O)NCCNCc1c(OCc2ccccc2F)ccc2ccccc12 | -19 | 1% | 4.7µM* | · | 1% | -5
COc1cc2oc(=O)cc(-c3ccc(-c4ccc(N(C)C)cc4)cc3)c2c(OC)c1OC | + | · | · | · | · | 64*
O=C(NCCCc1ccccc1)c1cnc2n(c1=O)CCS2 | 63* | 0% | 55% | -5% | -15% | 38*
COc1cc(C(=O)NCCC(=O)NC2CCC(C)CC2)cc(OC)c1OC (stereo not drawn) | -9 | -4% | -16% | 10% | 6% | -5
COc1ccc(CNC(=O)CC2C(=O)NCCN2CC(C)(C)C)c(OC)c1 (stereo not drawn) | -4 | -20% | -8% | 10µM* | 7% | -3
COc1cc(SC)ccc1C(=O)OCC(=O)NCC(C)C | 32 | 1% | 20% | 38% | · | 25*
CCCCCCCCOc1ccccc1C(=O)Nc1ccc(C(=O)OCC[N+](C)(CC)CC)cc1 | · | · | 15µM* | 1.3µM* | · | ·
O=C(NCC(=O)N1CCCCC1)c1ccc2ccccc2c1 | 34 | -21% | 54% | 40% | -5% | 34*
CCCOc1cc(N(CC)CC)ccc1/C=C(/C#N)c1nc2ccc(C)cc2[nH]1 | 8 | 0% | 7.4µM* | 2.6µM* | 21% | 16
COc1cccc(NC(=O)CCN2CCN(CCO)CC2)c1 | · | 1% | · | · | · | ·
Cc1nc2ccccc2nc(C)c1=NOCc1cccc(F)c1 | -12 | -3% | -2% | -15% | · | -6
COc1ccc2nc3sc(C(=O)NCCCN4CCc5ccccc5C4)cc3cc2c1 | 38 | -8% | ? | 35% | 2% | 28*
N/C(=N\OC(=O)C12CC3CC(CC(C3)C1)C2)c1cccnc1 | 17 | -9% | ? | ? | -2% | 19*
CCN1CCN(C(=O)c2ccc(Cl)c(S(=O)(=O)N(C)c3ccccc3)c2)CC1 | · | -2% | -8% | ? | · | ·
COc1cc(SC)ccc1C(=O)OCC(=O)N1CCCC1 | 50* | 3% | 59% | 59% | 1% | 40*

Screening data: PubChem, National Center for Advancing Translational Sciences (NCATS)
